Experimental data taken from ChEMBL document CHEMBL3988442, “University of Dundee, Small-Polar-MMV Screening Library” (2021).
In all, about 48,000 compounds went through this assay and about 13,000 (27%) showed an effect of 50% or more. The list shows a part of the results.

What follows are compounds tested on Wolbachia pipientis (assay: Anti-Wolbachia Cell-Based Screen). Settings: 5 µM.
Assay type: functional
Set-up: scale not given: in the data most compounds retested in dose-response had high values

SMILES	Percent Effect [%]
CC(C)N1C(=O)C[C@H]2[C@@H]1CCN2C(=O)c1ccco1	-5.125
Cc1noc(C)c1C(=O)N1CCCN(C)c2ccc(Cl)cc21	90.03
O=C(Nc1ccnc2ccnn12)c1ccc(N2CCC(O)CC2)cc1	5.741
Cc1cc2n(n1)CC(CNC1CCN(CCc3ccccc3)CC1)CN2 (stereo unspecified)	3.275
O=C(O)C(F)(F)F.O=C(O)c1c(NC2CCC2)ncc2c1CCN(C1CCOC1)C2 (stereo unspecified)	-12.61
N[C@H]1CN(C(=O)c2ccccc2OCCc2ccccc2)C[C@@H]1C1CC1	18.87
Cc1ccsc1[C@@H]1CCN(C(=O)Cc2ccc(O)cc2)C[C@H]1O	-5.599
CCCn1cc(C(=O)N[C@H]2CC[C@H](n3cnnc3)CC2)c(C)n1	-5.85
c1csc(-c2noc(CCCNC3CCc4ncnn4C3)n2)c1 (stereo unspecified)	7.784
CN(Cc1ccco1)C[C@H]1OC[C@@H]2CCN(Cc3ccncc3)C[C@@H]21.O=C(O)C(F)(F)F.O=C(O)C(F)(F)F.O=C(O)C(F)(F)F	-1.908
CN1CCCC1c1cc2cccnc2n1Cc1ccc(F)cc1.Cl (stereo unspecified)	120.9
CN(C)c1ccccc1C(=O)N1C[C@@H](CN2CCC(O)CC2)[C@@H](CO)C1	-115.2
COC(=O)N1CCN2C[C@H](CO)[C@@H](c3ccccc3)[C@H]2C1	95.68
COc1ccc(-c2nnc(C(C)N3CCOCC3)o2)cc1 (stereo unspecified)	0.5331
Cc1cc(CN(C)Cc2cnc3c(c2)c(C)nn3C)no1	-2.389
CN(C)Cc1csc(-c2nccn2CCc2cccnc2)c1	-6.294
O=C(C1CCC1)N1CC[C@H](O)[C@@H]1Cc1cccnc1.O=C(O)C(F)(F)F	95.67
O=C(CCc1ccccc1)N1CCCC(c2n[nH]c3nccnc23)C1 (stereo unspecified)	111
CN(C)CCN1CCC2(CC1)CN(Cc1cccnc1)C(=O)CO2.O=C(O)C(F)(F)F.O=C(O)C(F)(F)F.O=C(O)C(F)(F)F	106.6
CCN(CCc1nccs1)C(=O)c1sccc1C	-15.07
CCN1CCN(CC(=O)N2CCOC(Cc3ccc(OC)cc3)C2)CC1 (stereo unspecified)	-7.63
COCCN1CCCN(C(=O)c2scnc2C)CC1	111.8

SMILES	Percent Effect [%]
Cc1nc(CN2C(=O)COC3(CCN(C)CC3)C2C)cs1.O=C(O)C(F)(F)F (stereo unspecified)	127.2
COc1ccc(NC(=O)Cn2nc(C)ccc2=O)cc1OC	11.2
CC(C)NC(=O)CCNC(=O)c1cc(Br)cn1C(C)C	8.916
COc1ccc(CC(=O)N2CCC(Nc3ccc(C)nn3)CC2)cc1	95.7
Cc1nc2c(cc1C(=O)O)CCN(Cc1ccsc1)CC2.O=C(O)C(F)(F)F.O=C(O)C(F)(F)F	107
Cc1cncc(C(=O)N[C@@H]2CC[C@@H](N3CCOCC3)[C@@H]2O)c1	120
CCc1ccc(CN2CC[C@H]3[C@H]2CC(=O)N3Cc2cccc(C)n2)o1.O=C(O)C(F)(F)F.O=C(O)C(F)(F)F	105.5
CNC(=O)[C@@H](c1ccccc1OC)N1CCC[C@H]1C(=O)N1CCC1.Cl	-2.79
COCc1cn(C2CCN(CCC(C)c3ccccc3)CC2)nn1 (stereo unspecified)	99.11
Cc1[nH]nc(CCC(=O)NCC2CCCN(C3CCCC3)C2)c1C (stereo unspecified)	91.65
CC(c1ccccc1)N1CCC(NC(=O)CCc2ccsc2)CC1 (stereo unspecified)	5.953
Cn1cc(C(=O)CC2CCCN2C(=O)c2ccc(Cl)o2)cn1 (stereo unspecified)	3.308
CC(NC(=O)Cn1cc(-c2ccccc2)cn1)C1CC1 (stereo unspecified)	82.35
CCC1CN(C(=O)c2cnc(-c3cnn(C)c3)s2)CCO1 (stereo unspecified)	-21.53
Cc1ccc2nc(C)c(C)c(C(=O)N3CCS(=O)(=O)CC3)c2c1	7.171
COCc1nc(C(=O)N2CCCC2c2noc(C(C)C)n2)cs1 (stereo unspecified)	-1.506
CN(CCCNC(=O)c1ccccc1F)CC(F)(F)F	0.1047
O=c1[nH]c2ccccc2cc1CN(Cc1ccccn1)CC1CCCO1 (stereo unspecified)	7.522
O=C(c1cccnc1)N1CCCC(c2cc(C(F)F)n3ncnc3n2)C1 (stereo unspecified)	1.815
Cc1csc(CNC(=O)NC2CCN(c3ncccn3)CC2)n1	3.023
CC(C)n1ccnc1CN1CCOC(CC2CCCCC2)C1 (stereo unspecified)	1.186
CC(C)c1nc(CN2CCCN(Cc3nnc(C4CC4)o3)CC2)no1	0.1522

SMILES	Percent Effect [%]
c1cc(C2CN(C3CCCCC3)C2)n[nH]1	79.34
CS(=O)(=O)NCc1ccc(NC(=O)CC2=CCCCC2)cc1	0.7476
CCOC(=O)N1CCN(C(=O)C2CC(=O)N(c3ccccc3Br)C2)CC1 (stereo unspecified)	18.95
Cc1ccnc(C2CCN(C(=O)c3cnn(C)c3)C2)n1 (stereo unspecified)	83.36
Cc1ccc(N2CCC3(CCCN(C(=O)c4cccnc4)C3)C2)nn1.O=C(O)C(F)(F)F (stereo unspecified)	-9.172
Cc1nc2n(n1)CC(NCc1nc(C)c(C)o1)CC2 (stereo unspecified)	-8.158
Cc1ccoc1C(=O)N1CCO[C@H]2[C@H](OCc3ccncc3)CC[C@@H]21	96.45
CCOc1ccc(N2CCC(C(O)c3ccccc3)CC2)nn1 (stereo unspecified)	-5.535
CCOCC(=O)N1CCC(Cc2nnc(SC)n2C)CC1	5.722
O=C(NCc1ccccc1CO)Nc1ccc2c(c1)CCO2	11.78
O=C(CCn1cncn1)NC1(c2cccc(Br)c2)CCC1	14.53
CCNc1nc(C)c(C(=O)N2CCN(c3ncccc3C)CC2)s1	-16.27
Cc1n[nH]c(C)c1CCN(C)c1ccc(-c2nc(C3CC3)no2)cn1	5.085
CCc1ccc(CN2CCC3(CCCN(C(=O)c4cnccn4)C3)C2)o1.O=C(O)C(F)(F)F (stereo unspecified)	23.64
Cc1nn(C)c2nc(NCCOCCO)sc12	-15.08
Fc1ccc(OCC2CCCO2)c(NCc2cn3cccnc3n2)c1 (stereo unspecified)	-2.31
CC(=O)NCC(=O)N1CCc2nc(-c3ccccc3)nc(C)c2CC1	-15.18
CC1(Cc2ccc3c(c2)OCO3)CCCN(S(=O)(=O)N2CCOCC2)C1 (stereo unspecified)	-4.077
Cc1cccc(CN2C[C@@H](F)[C@@H](OCc3nc4ccccc4[nH]3)C2)n1	-1.113
O=S(=O)(CCCNC1CCc2ncnn2C1)c1ccccc1 (stereo unspecified)	113.7
CN(C)C(=O)c1cc2c(s1)CCN(C(=O)CCCN1CCCCC1)C2	-52.48
NC1C=C(C(F)(F)F)NC=C1c1ccc(Cl)cc1 (stereo unspecified)	102.6
